Sampled rows, rich in hits. Any-hit rate of the full collection: about 0.51%.
E coli growth-1: inhibitors of Escherichia coli growth; OD600, 23 h; hits give low values; OD600 absorbance (no concentration beside the values); 330,000 compounds, 0.21% hits;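 active = OD600 absorbance below the run mean of sample wells minus 3.6 SD, in any replicate, cut at about 0.56 in these data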
Tat export inh: blocks Tat-dependent protein export in E. coli. E. coli MC4100 TorA-mCherry Tat export, fluorescence. inhibition, % at 10 µM. 340,000 compounds, 0.036% hits. AID 488895;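 active = mean replicate inhibition at least 50% and at least half of replicates individually reaching 50%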;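 also: exported cargo escapes ClpAP degradation while cytoplasmic cargo is degraded and loses fluorescence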
phage Ecoli inh: E. coli growth loss with phage present. growth absorbance. inhibition, % at 11.9 µM. 360,000 compounds, 0.26% hits; in the data active = inhibition above about 11%
E coli growth-2: reduces bacterial viability in AddAB counter-screen. inhibition, % at 11.9 µM. 330,000 compounds, 0.27% hits. E. coli V3065 growth, OD600 absorbance, 18 h;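 active = inhibition above the campaign's mean inhibition across all tested compounds plus 3 SD, cut at about 9.9% in these data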;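 also: uninfected addAB+ strain grown without phage in ampicillin broth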
AddAB inh: less growth of phage-infected E. coli with AddAB; E. coli expressing H. pylori AddAB, absorbance growth; inhibition, % at 11.9 µM; 330,000 compounds, 0.29% hits; AID 435030; in the data active = inhibition above about 12%
RecBCD conf: growth loss of phage-infected V66 E. coli, RecBCD confirmation screen; AID 651982; shares compounds with phage Ecoli inh; 890 compounds, 45% hits; E. coli V66 + T4 2- phage, growth OD; inhibition, % at 11.9 µM;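 active = mean inhibition over triplicates exceeding the hit threshold derived in the original primary screen, cut at about 11% in these data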
Ecoli viability: bacterial viability inhibition counter-screen for RecBCD. shares compounds with phage Ecoli inh. E. coli viability, absorbance (OD) growth. 890 compounds, 29% hits. inhibition, % at 11.9 µM; in the data active = inhibition above about 20%;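 also: E. coli strain V66 grown with compound alone and no phage infection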
AddAB phage OD: growth loss of phage-infected AddAB E. coli, RecBCD counter-screen. 890 compounds, 45% hits. AID 651984. shares compounds with phage Ecoli inh. E. coli expressing H. pylori AddAB + T4 phage, OD growth; gene 2 mutant T4, recBCD-deleted host. inhibition, % at 11.9 µM;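 active = mean inhibition above the solvent-only control wells' mean plus 3 SD, cut at about 22% in these data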;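 also: higher means less bacterial growth from phage killing when AddAB is blocked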
Numbers stand for hits; . = inactive; / = no result given.

SMILES | E coli growth-1 | Tat export inh | phage Ecoli inh | E coli growth-2 | AddAB inh | RecBCD conf | Ecoli viability | AddAB phage OD
O=C(NN=Cc1ccc2c(c1)OCO2)c1ccc(Cn2cc([N+](=O)[O-])cn2)o1 | . | / | / | / | / | / | / | /
CCOC(=O)C=Cc1ccc2oc3ccccc3c(=O)c2c1 | . | / | / | / | / | / | / | /
COc1ccc(C2CC(=O)C=C(c3ccc(OC)nc3)C2)cc1 (configuration not stated) | . | / | / | / | / | / | / | /
O=[N+]([O-])c1ccc(N/N=C/c2cccc(O)c2O)c(S(=O)(=O)N2CCOCC2)c1 | / | . | . | . | . | / | / | /
O=c1cc(-c2ccccc2)oc2cc(O)c(O)c(O)c12 | . | . | 11.8 | 10.8 | . | . | . | .
Cc1ccc(-c2[nH]c3cc(C(=O)NCCCn4ccnc4)ccc3c(=O)c2O)cc1 | . | . | 11.3 | . | . | . | . | .
O=C(COC(=O)C1CCN(S(=O)(=O)c2ccc3c(c2)OCCO3)CC1)NC1CCCCC1 | . | . | . | . | . | / | / | /
CC[C@@]12C(=O)N(c3cccc(Br)c3)C(=O)N1C(c1ccc(Cl)cc1)C1C(=O)N(C3CCCCC3)C(=O)C12 (some centres not stated) | . | / | / | / | / | / | / | /
CC(C)CC1(C(=O)O)NC(c2ccccc2O)C2C(=O)N(C(C)C)C(=O)C21 (configuration not stated) | . | . | . | . | . | / | / | /
Cc1ccc(-c2nc(CS(=O)CC(=O)NCc3ccccc3)c(C)o2)cc1 (configuration not stated) | . | . | 29.0 | . | . | . | . | .
FC(F)(F)c1ccc(NC(=S)NCc2ccccc2)cc1 | . | . | 11.3 | . | . | . | . | .
FC(F)(F)c1cccc(NC(=S)NCc2ccc(Cl)cc2)c1 | . | . | 13.3 | . | . | . | . | .
COc1ccc(C(NC(C)=O)c2cc(Cl)c3cccnc3c2O)cc1 (configuration not stated) | . | . | 14 | 20 | . | . | . | .
CC(C)C1COC(c2cccc(C3=NC(C(C)C)CO3)n2)=N1 (configuration not stated) | . | / | / | / | / | / | / | /
CCN1C(=O)C2C(c3ccc(-c4ccc(C(C)=O)cc4)cc3)N[C@@](C)(C(=O)OC)C2C1=O (some centres not stated) | . | / | / | / | / | / | / | /
CC1CC2C3CC(F)C4=CC(=O)C(Cl)=C[C@]4(C)[C@@]3(F)C(O)C[C@]2(C)[C@@]1(O)C(=O)CO (some centres not stated) | . | / | / | / | / | / | / | /
CCCC(c1nnnn1CS(=O)(=O)c1ccc(C)cc1)N1CCN(c2ccccc2)CC1 (configuration not stated) | . | . | . | . | . | / | / | /
C=CCOC(=O)C1=CC(c2ccccc2)C(CCCO)C(OCC)O1 (configuration not stated) | . | / | / | / | / | / | / | /
CCC(=O)NC(c1ccco1)c1cc(Br)c2cccnc2c1O (configuration not stated) | / | / | 20 | / | / | . | . | .
CCn1c(=O)c(C(=O)NCCc2ccc(OC)c(OC)c2)c(O)c2ccccc21 | . | . | 11.1 | 9.9 | . | . | . | .
Cc1[nH]nc(C(=O)NN=Cc2ccccc2Cl)c1N=NN(C)C | / | . | 14.0 | / | / | . | . | 41.5
Cc1ccc(NC(=O)c2ccc(-n3cccn3)c([N+](=O)[O-])c2)cc1 | . | . | . | . | . | / | / | /
O=C(N/N=C/c1sc2ccccc2c1O)c1cccc2ccccc12 | / | . | 12.9 | . | . | . | . | .
COC(=O)NN=Cc1ccc([N+](=O)[O-])s1 | . | / | / | / | / | / | / | /
O=C(N/N=C/c1c(O)n(Cc2ccccc2)c(=O)c2ccccc12)c1cccnc1 | . | . | 14.5 | 10.8 | . | . | . | .
SMILES | E coli growth-1 | Tat export inh | phage Ecoli inh | E coli growth-2 | AddAB inh | RecBCD conf | Ecoli viability | AddAB phage OD
CCOC(=O)c1c(C)[nH]c(C(=O)N/N=C\c2ccccc2O)c1C | / | . | 17.1 | . | . | . | . | .
CC(=O)c1ccc(NC(=O)c2ccc([N+](=O)[O-])o2)cc1 | 0.47 | . | 17 | / | / | 11 | . | 66
O=c1c2ccccc2nc(/C=C/c2ccc([N+](=O)[O-])cc2)n1CCCO | . | . | . | . | . | / | / | /
CCCC(=O)NC(c1ccc(OC)c(OC)c1)c1cc(Cl)c2cccnc2c1O (configuration not stated) | . | . | 14 | 11 | . | . | . | .
O=[N+]([O-])c1cc(Cl)c(O)c2ncccc12 | 0.068 | . | 44 | / | / | 53 | 55 | 46
COc1cc(C=CC(=O)OCC(=O)NC(=O)NC(C)C)cc(OC)c1OC | . | / | / | / | / | / | / | /
C=C1C(=O)[C@@]23C(O)CC4C(C)(C)CCC(O)[C@]4(C)C2CC(O)C1C3O (some centres not stated) | . | / | / | / | / | / | / | /
Fc1ccccc1CNC(=S)Nc1cccc(C(F)(F)F)c1 | . | . | 10.9 | . | . | . | . | .
O=[N+]([O-])c1ccc(N/N=C/c2ccc(O)c(O)c2O)c(S(=O)(=O)N2CCOCC2)c1 | / | . | 11 | / | / | . | . | .
O=c1[nH]nc(-c2ccc([N+](=O)[O-])o2)c(=O)[nH]1 | 0.523 | . | 22.3 | / | / | 15.9 | . | 91.2
COc1cccc(NC(=O)Nc2nc(SC(C)(C)C)ns2)c1 | . | . | 12.6 | . | . | . | . | .
COC(=O)C1(F)C(=O)NC(=O)NC1OC (configuration not stated) | / | / | 23 | / | / | 27 | . | 47
CC(C)C1COC(NC2=NC(C(C)C)CO2)=N1 (configuration not stated) | . | / | / | / | / | / | / | /
Cc1ccc(C(=O)N/C(=C\c2ccc(-c3cccc([N+](=O)[O-])c3)o2)C(=O)NCCCN(C)C)cc1 | . | . | . | . | . | / | / | /
O=S(=O)(c1ccc(Cl)cc1)N1CCN(Cc2ccc(O)c3ncccc23)CC1 | . | . | 17 | . | . | . | . | .
CCC1OC(=O)C(C)C(OC2C[C@@](C)(OC)C(O)C(C)O2)C(C)C(O[C@@H]2OC(C)CC(N(C)C)C2O)[C@](C)(O)CC(C)C(=NOCOCCOC)C(C)C(O)[C@]1(C)O (some centres not stated) | / | . | 11.7 | 10.0 | . | . | . | .
CNCCCCOc1ccccc1-c1ccccc1 | . | . | 21.1 | . | . | . | . | .
COC(=O)C1=C(C(=O)OC)C2N(Cc3ccccc3)c3ccccc3[C@@]23CC(C(=O)OC)N(C(C)=O)C3=N1 (some centres not stated) | . | / | / | / | / | / | / | /
COc1ccc(SCCN2CCC(C)CCC2=O)cc1 (configuration not stated) | . | / | / | / | / | / | / | /
FC(F)Sc1ccc(NC(=S)NCC2CCCCC2)cc1 | . | . | 12.7 | . | . | . | . | .
Cc1cccc(NC(=O)COC(=O)c2c(-c3ccccc3)noc2C)c1 | / | / | 12.6 | / | / | . | . | .
c1ccc2c(c1)[nH]c1ccccc12 | . | . | . | . | . | / | / | /
Cc1ccc(-c2cnc(C(O)c3cc(C)cc(C)c3)[nH]2)cc1 (configuration not stated) | / | / | 17.1 | / | / | 10.9 | . | .
COc1ccccc1S(=O)(=O)Cc1ccc(C(=O)N2CCOCC2)o1 | . | . | 35 | . | . | . | . | .
Cc1ccc(/C=N/NC(=O)c2nnn(-c3nonc3N)c2CNc2ccccc2)cc1 | / | . | . | . | . | / | / | /
O=C1OCCN1C(=O)C1C(c2ccc(Cl)cc2)C(c2cccc(Cl)c2)=NN1c1ccccc1 (configuration not stated) | . | / | / | / | / | / | / | /
CC(=NNc1cc(C)c2cc(C)ccc2n1)c1ccccn1 | / | / | 16.9 | / | / | . | . | .

Screening results from PubChem BioAssay.
